Hits are enriched below; roughly 3.9% of the tested compounds scored in any of these assays.
GALK inh = blocks human galactokinase activity | Purified GALK, Kinase-Glo residual ATP luminescence | Potency, µM (top dose mostly 57.5 µM), without a hit: at the top dose activity change, negative = inhibition, most hits filed as inhibitors | 270,000 tested, 0.007% active | AID 1868 | P51570; also: potency is read from the fitted curve at half-maximal effect; % is scaled to controls: 0 for no effect and ±100 for the full control effect
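Luminescence from leftover ATP (Ultra-Glo luciferase/luciferin) served as read-out after a 1 h room-temperature reaction of 5 nM GALK with 35 uM ATP and 100 uM galactose.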
D1 agonist = activates the human D1 dopamine receptor. P21728. HEK293 T-REx D1 cells, calcium flux, agonist mode. activation, % at 2 µM. 360,000 tested, 1% active; in the data active = activation above about 30%; also: 0% is about no effect
Target sequence (P21728 whole entry, looked up): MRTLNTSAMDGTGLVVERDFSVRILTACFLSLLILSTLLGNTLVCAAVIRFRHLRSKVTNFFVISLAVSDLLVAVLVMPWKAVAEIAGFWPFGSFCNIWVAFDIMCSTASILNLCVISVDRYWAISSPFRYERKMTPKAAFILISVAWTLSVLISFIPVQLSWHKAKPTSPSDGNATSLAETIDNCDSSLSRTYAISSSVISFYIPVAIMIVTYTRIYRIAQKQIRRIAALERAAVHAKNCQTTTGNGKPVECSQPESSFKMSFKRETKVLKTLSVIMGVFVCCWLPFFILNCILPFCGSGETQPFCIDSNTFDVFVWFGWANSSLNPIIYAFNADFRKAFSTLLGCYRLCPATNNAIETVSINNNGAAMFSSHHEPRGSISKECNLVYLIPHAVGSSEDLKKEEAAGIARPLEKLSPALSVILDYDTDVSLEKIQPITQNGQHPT
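Inducible HEK293 T-REx D1 cells, force-coupled to calcium signalling, were plated at 4000 cells/well with tetracycline and held overnight at 30 C. After no-wash calcium dye loading, compound-evoked calcium rise over 180 s flagged agonists.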
D1 potentiator = potentiators of human D1 dopamine receptor. potentiation, % at 10 µM. P21728. AID 504651. 360,000 tested, 0.036% active. HEK293 TREx D1 cells, calcium flux, dopamine EC20 potentiation; in the data active = potentiation above about 30%; also: 0% is about no effect
D1 antag = blocks dopamine activation of the human D1 receptor. HEK293 TREx D1 cells, calcium flux, dopamine EC80; hits give low values. activity change, negative = inhibition, % at 10 µM. 360,000 tested, 3.2% active; in the data active = activity change below about -30%; also: % is scaled to controls: 0 for no effect and ±100 for the full control effect
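Inducible Hek293 Trex D1 cells (tetracycline, overnight, 30 C). Calcium dye 30–90 min RT. Antagonist mode: EC80 dopamine added after 180 s compound read.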
Eya2 inh = inhibitors of human Eya2 phosphatase activity; O00167; recombinant Eya2, OMFP fluorescence dephosphorylation (OMFP is methylfluorescein phosphate); Potency, µM (highest dose often 76.9 µM), without a hit: top-dose activity, negative = inhibition, hits mostly inhibitors; 330,000 tested, 0.006% active; also: potency is read from the fitted curve at half-maximal effect; % is scaled to controls: 0 for no effect and ±100 for the full control effect
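Eya2 protein (added as 0.2 uM solution) was preincubated with compound for 10 min at ambient temperature in 50 mM HEPES pH 7.5, 50 mM NaCl, 5 uM MgCl2, 0.05% BSA, 1 mM DTT. OMFP (added at 50 uM) then reacted 10 min; fluorescence read at 485/525 nm.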
USP2a block = USP2a (human) protease inhibition. O75604. USP2 core, Ub-CHOP2 coupled fluorogenic reporter, 485/531. Potency, µM (series often up to 38.3 µM), without a hit: at the highest dose activity change, negative = inhibition, usual class: inhibitors. 330,000 tested, 0.01% active. AID 463254;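 also: potency is read from the fitted curve at half-maximal effect; plate controls were DMSO wells for no effect and full inhibition by NEM control for full effect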
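Deubiquitinase activity read as fluorescence (485/531 nm) after Ub-CHOP2 cleavage activates the enterokinase reporter on its substrate; USP2 core 10nM, Ub-CHOP2 and substrate 25nM each, 30min compound preincubation then 60min RT; data normalized to NEM, curves fitted.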
* marks the source's active call; other numbers are inactive results; ? = inconclusive; . = not tested or not shown; ! = not active in a repeat. Unless noted, calls follow the shape of the dose curve; as a rule, active = well fitted inhibition curve with a large enough effect; inconclusive = small, poorly fitted or top-dose-only effect, or effect the other way; inactive = flat fitted curve, though single readings scatter.

SMILES	GALK inh	D1 agonist	D1 potentiator	D1 antag	Eya2 inh	USP2a block
Cc1cc(S(=O)(=O)NC2CCCCC2)ccc1-n1cnnn1	4.9%	10.1	-4.7	-30.4*	-2.6%	2.4%
CCOC(=O)C1CCN(C(=O)c2[nH]c3ccc(OC)cc3c2C)CC1	4.6%	2.3	0.6	-67.3*	-0.6%	1.1%
Cc1ccc(-c2csc(=Nc3ccc(F)cc3)n2Cc2ccc3c(c2)OCO3)cc1C	.	0.5	-1.6	-10.3	.	.
COc1ccc(NS(=O)(=O)c2cc3c(cc2C)NC(=O)CO3)c(OC)c1	.	5.3	-9.7	-57.8*!	-1.0%	0.8%
Cc1ccc2c(=O)c(C(=O)c3ccccc3)cn(CC(=O)Nc3ccc4c(c3)OCCO4)c2n1	.	2.8	0.1	-5.9	.	.
Cc1cc(C)cc(NC(=O)C(Cc2ccccc2)N2Cc3ccccc3C2=O)c1 (configuration not stated)	.	4.8	0.2	5.5	.	.
Cc1cc(C)cc(NC(=O)CCc2nnc3n(C)c(=O)c4sccc4n23)c1	.	-0.6	3.2	-45.8*	.	.
CCc1ccccc1NC(=O)c1ccc2c(c1)nnn2C1CCCC1	.	4.5	0.5	-30.5*	.	.
CCc1ccc(NC(=O)CC2C(=O)N(c3cccc(C)c3)C(=O)N2Cc2cccs2)cc1 (configuration not stated)	.	2.6	-2.7	-37.9*	.	.
C=Cc1ccc(Cn2c(C(=O)O)c(CNCc3ccccc3)c3ccc(OC)cc32)cc1	.	-0.3	2.1	11.3	.	.
CCOC(=O)CNC(=O)Nc1cc(C(=O)NCc2ccc(C(C)C)cc2)ccc1N1CCCC1	.	2.3	-0.6	0.1	.	.
O=C(Nc1cccc(CNCCc2c[nH]c3ccccc23)c1)c1ccccc1Cl	-1.4%	32.4*	-6.6	-41.3*	5.2%	-1.5%
O=C(Nc1cccc(C(F)(F)F)c1)C1CCN(S(=O)(=O)c2cccc3nsnc23)CC1	.	3.2	0.5	-3.9	.	.
NC(=O)C1CCN(C(=O)c2cc3n(n2)C(C(F)(F)F)CC(c2ccco2)N3)CC1 (configuration not stated)	1.2%	-0.3	11.8	-40.1*	2.6%	-0.9%
CCOC(=O)c1ccc(NC(=O)c2cnc(N3CCCC3)nc2C)cc1	.	8.2	0.6	8.9	.	.
Cn1c2cc(Br)sc2c2cnn(Cc3ccccc3F)c(=O)c21	.	0.0	8.2	2.7	.	.
Cc1ccc(NC(=O)C2CCN(S(=O)(=O)c3ccc4c(c3)oc(=O)n4C)CC2)cc1	-4.5%	4.3	-5.6	-12.3	-1.0%	3.9%
Cc1[nH]c2ccc(C(=O)N3CCN(c4ccccc4F)CC3)cc2c1C	.	1.4	1.0	-6.4	.	.
COc1ccccc1Cn1cc(C(=O)c2ccc(C)cc2)c(=O)c2cc(C)ccc21	.	4.2	-3.5	-2.9	.	.
CC(C)(C)C(=O)OCc1cc(=O)n2nc(C3CCCCC3)sc2n1	.	2.0	-0.9	-32.5*	.	.
CCC1(CC)NC(=S)N(Nc2ccccc2)C1=O	3.9%	-0.1	-9.0	-33.1*	-4.4%	0.1%
COCCCNCCOCCOc1ccc(Cl)cc1C(C)(C)C	1.3%	38.1*	-6.7	13.6	-20.5%	-0.3%
COc1ccccc1N(C)S(=O)(=O)c1ccc(Cl)c(C(=O)OCc2c(C)noc2C)c1	-1.4%	30.8*	-13.4	-28.9	-3.1%	0.7%
O=C(c1ccc2c(c1)OCCO2)N(Cc1cccnc1)c1nc2c(Cl)cccc2s1	.	7.5	-0.4	-6.1	.	.
CCCSc1ncc(Cl)c(C(=O)N(Cc2ccccc2)c2ccc(OC)cc2)n1	.	16.4	-2.2	-36.5*	.	.
SMILES	GALK inh	D1 agonist	D1 potentiator	D1 antag	Eya2 inh	USP2a block
COc1cc(N2CCCC2)c(OC)cc1/C=c1/sc2nc3ccccc3n2c1=O	0.1%	46.6*	-6.0	-18.4	9.8%	6.7%
COc1cc(OC)c(OC)cc1CN1CCN(Cc2cccc(F)c2)CC1	-0.1%	0.8	-1.4	-19.0	7.0%	1.6%
COC(=O)C(Cc1c[nH]c2ccccc12)NC(=O)COc1ccc(Cl)cc1Cl (configuration not stated)	.	3.8	-0.5	-32.2*	.	.
O=C(Nc1ccccn1)[C@@H]1CCC(=O)N1C(=O)OCc1ccccc1	0.9%	2.5	-0.6	-31.3*	6.6%	-2.2%
CC1=C(C(=O)Nc2ccc(C)cc2C)C(c2ccccc2)n2ncc(C(=O)Nc3ccccc3)c2N1 (configuration not stated)	.	0.0	0.2	1.7	.	.
COc1cc(C2/C(=C(\O)c3ccc4c(c3)OCCO4)C(=O)C(=O)N2Cc2ccco2)cc(OC)c1OC (configuration not stated)	-7.1%	1.2	-8.1	-33.1*	2.1%	1.6%
CC(C)(C)c1ccc(C(=O)Nc2ccc(CN3CCS(=O)(=O)CC3)cc2)cc1	.	18.8	-2.0	-9.1	9.3%	-0.2%
Cc1ccc(C)c(N2CCN(C(=O)C3CCN(C(=O)c4cc5sccc5n4C)CC3)CC2)c1	.	6.2	0.8	-64.5*	.	.
COc1ccc(NC(=O)CSc2nc(-c3cc(OC)c(OC)c(OC)c3)[nH]c2-c2ccc(F)cc2)cc1	.	0.2	-5.7	-21.1	.	.
O=C(CN1CCCCCC1)Nc1ccc(Oc2ccccc2)cc1	2.2%	67.4*	-9.6	-37.8*	-2.8%	-3.2%
Fc1ccccc1N1CCN(c2ncnc3onc(-c4ccc(Cl)cc4)c23)CC1	.	2.5	-1.9	4.7	.	.
CC(NC(=O)c1ccc2c(c1)OCO2)c1ccccc1 (configuration not stated)	7.8%	3.8	-7.0	-6.3	-10.2%	0.9%
CCOc1ccc(CCNC(=O)c2ccc(-c3nc(CSc4ccccc4)c(C)o3)cc2)cc1	.	0.6	-2.1	3.7	.	.
CCCN1C=CC(=CC=C(C#N)C#N)C=C1	0.5%	128.9*	-0.7	-2.9	?	?
CCOCCn1c(SCc2ccc(C)cc2)nc2c1c(=O)[nH]c(=O)n2C	1.6%	-1.2	-9.7	-38.0*	38.4%	0.4%
COc1cc(C2C3=C(CC(C)(C)CC3=O)Nc3ccccc3N2C(C)=O)cc(OC)c1OC (configuration not stated)	3.4%	3.4	-4.7	-32.4*	10.0%	-1.0%
CCN(CC)CCNC(=O)c1ccc(NC(=O)c2cccc(S(=O)(=O)N3CCc4ccccc43)c2)cc1	.	3.7	-4.5	-4.8	-18.6%	-0.9%
COc1ccc(OCC(=O)NNC(=O)c2cc3ccccc3o2)cc1	1.6%	0.2	-6.5	-30.9*	14.5%	-1.1%
O=C(NCCCN=C1NS(=O)(=O)c2ccccc21)c1ccc(S(=O)(=O)N2CCCCC2)cc1	0.4%	7.3	-0.6	-35.1*	-9.4%	2.1%
Cc1ccccc1Nc1nc(C#N)nc(NC2CCCC2)n1	.	2.6	-5.5	-12.7	.	.
CCc1nnc(NS(=O)(=O)c2ccc(NCc3cc(Cl)cc(Cl)c3O)cc2)s1	-20.8%	33.3*	-0.5	6.4	3.8%	2.3%
O=C(Nc1ccc2c(c1)CCCN2C(=O)c1cccs1)c1ccccc1Cl	.	3.2	0.1	-18.4	.	.
COc1ccc(C2=NNC(c3cccs3)=Nc3ccc(OC)cc32)cc1	-2.6%	-0.5	0.7	-38.6*	-2.9%	1.9%
